Activity calls are given as the source filed them.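 How the source made its calls: active means luciferase signal above three times the same-plate solvent-only control wells; inactive means the rest.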
These compounds were tested against Mitogen-activated protein kinase 7 (Homo sapiens) (UniProt Q13164) (assay: Gal4-ERK5 driven luciferase induction – cell-based, HTS, primary screen (AID 1508626;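 further: luciferase driven by Gal4-ERK5 fusion binding five Gal4 sites before minimal TATA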)). Details: HeLa Gal4-ERK5 transactivation, 18 h, at 5 µM, hits give high values.
Chain of Mitogen-activated protein kinase 7 (Homo sapiens) (Q13164 whole entry, looked up, the tested form may be a part): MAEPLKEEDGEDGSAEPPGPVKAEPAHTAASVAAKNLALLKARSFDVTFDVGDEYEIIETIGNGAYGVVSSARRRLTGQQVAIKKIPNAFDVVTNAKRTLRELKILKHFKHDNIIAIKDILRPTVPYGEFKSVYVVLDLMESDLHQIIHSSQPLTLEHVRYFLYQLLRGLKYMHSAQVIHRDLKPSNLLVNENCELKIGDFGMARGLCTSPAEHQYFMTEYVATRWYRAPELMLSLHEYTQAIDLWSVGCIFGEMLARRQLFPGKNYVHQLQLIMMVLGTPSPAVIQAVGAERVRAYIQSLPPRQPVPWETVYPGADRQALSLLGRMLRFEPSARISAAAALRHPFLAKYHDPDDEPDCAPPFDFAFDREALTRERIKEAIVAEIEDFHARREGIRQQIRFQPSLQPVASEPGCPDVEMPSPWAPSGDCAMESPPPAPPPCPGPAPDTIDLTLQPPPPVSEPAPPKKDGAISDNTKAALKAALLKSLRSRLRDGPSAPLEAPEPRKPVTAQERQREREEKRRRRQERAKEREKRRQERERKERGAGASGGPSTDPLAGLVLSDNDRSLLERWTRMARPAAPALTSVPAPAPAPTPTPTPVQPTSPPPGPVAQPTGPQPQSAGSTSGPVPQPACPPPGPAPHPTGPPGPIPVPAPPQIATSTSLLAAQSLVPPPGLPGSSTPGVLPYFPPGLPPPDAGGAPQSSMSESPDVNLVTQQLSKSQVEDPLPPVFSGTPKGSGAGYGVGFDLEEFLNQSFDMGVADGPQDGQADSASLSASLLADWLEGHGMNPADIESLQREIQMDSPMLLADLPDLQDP

SMILES | luciferase signal
CN(CC[C@H](N)CC(=O)N[C@H]1C=C[C@H](n2ccc(N)nc2=O)O[C@@H]1C(=O)O)C(=N)N | 80 AU (inactive)
CC(=O)OC1CCC2(C)C(CCC3C2CCC2(C)C(C4=CC(=O)OC4)C(OC(C)=O)CC32O)C1 (centres undefined) | 16 AU (inactive)
COC1=C[C@]23CCCN2CCc2cc4c(cc2[C@@H]3[C@@H]1O)OCO4 | 56 AU (inactive)
CN1[C@H]2C[C@H](OC(=O)[C@H](CO)c3ccccc3)C[C@@H]1[C@@H](O)C2 | 56 AU (inactive)
CC(C)c1cc2c(c(O)c1O)[C@@]1(C(=O)O)CCCC(C)(C)[C@@H]1CC2 | 52 AU (inactive)
C[C@@H]1CC[C@@]2(OC1)O[C@H]1[C@@H](O)[C@H]3[C@@H]4CC[C@H]5C[C@@H](O[C@@H]6O[C@H](CO)[C@H](O[C@@H]7O[C@H](CO)[C@@H](O)[C@H](O[C@@H]8OC[C@@H](O)[C@H](O)[C@H]8O)[C@H]7O[C@@H]7O[C@H](CO)[C@H](O)[C@H](O[C@@H]8O[C@H](CO)[C@@H](O)[C@H](O)[C@H]8O)[C@H]7O)[C@H](O)[C@H]6O)[C@H](O)C[C@]5(C)[C@H]4CC[C@]3(C)[C@H]1[C@@H]2C | 48 AU (inactive)
C[C@]12CCC(=O)C[C@@H]1CC[C@@H]1[C@@H]2CC[C@]2(C)C(=O)CC[C@@H]12 | 68 AU (inactive)
CC[C@]12C=CCN3CC[C@@]4(c5ccc(OC)cc5N(C)[C@H]4[C@@](O)(C(=O)OC)[C@@H]1OC(C)=O)[C@@H]32 | 44 AU (inactive)
COc1cc2c(cc1OC)[C@@H]1C(=O)c3ccc4c(c3O[C@@H]1CO2)C[C@H](C(C)C)O4 | 152 AU (inactive)
